# Data: publication PMC7862700, “An all-to-all approach to the identification of sequence-specific readers for epigenetic DNA modifications on cytosine”
# How the values were obtained:
# Experiment in all cases: DAPPL (digital affinity profiling via proximity ligation, sequencing); 10 mM Tris-HCl pH 7.5, 50 mM NaCl, 1 mM DTT, 4% glycerol, room temperature, 30 min; GST-TFs on glutathione beads, 16-mer random dsDNA library, 0.1% formaldehyde crosslink after washing; high values mean tight binding
# [1] = target: T1, FEV (Homo sapiens, UniProt Q99581 1-238); details: protein: recombinant; tags: N-terminal GST; dsDNA, one strand shown
# T1 sequence: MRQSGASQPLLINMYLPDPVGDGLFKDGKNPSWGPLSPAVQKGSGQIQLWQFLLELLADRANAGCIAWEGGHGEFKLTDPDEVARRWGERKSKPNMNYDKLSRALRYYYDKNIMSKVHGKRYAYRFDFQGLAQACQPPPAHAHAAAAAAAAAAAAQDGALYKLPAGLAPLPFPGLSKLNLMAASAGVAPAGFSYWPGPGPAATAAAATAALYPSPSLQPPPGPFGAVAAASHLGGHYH
# Outline: (§1)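 Binding signal is given per hexamer as its read frequency for a factor divided by its frequency in the tag-only sample. GST-fused human transcription factors were expressed in yeast, captured on glutathione beads, barcoded with DNA and pooled with that sample, then incubated with 200 nmole of a 16-mer random double-stranded DNA library in Tris/NaCl/DTT/glycerol buffer for 30 min at room temperature. The pools were then washed, crosslinked, proximity-ligated, amplified by PCR and sequenced on an Illumina NextSeq500.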
# [2] = target: ETV5 (Homo sapiens, UniProt P41161 1-510); details: protein: recombinant; tags: N-terminal GST; dsDNA, one strand shown
# Outline: as §1
# [3] = target: HSF1 (Homo sapiens, UniProt Q00613 1-529); details: protein: recombinant; tags: N-terminal GST; chain copies: 3; dsDNA, one strand shown
# Outline: as §1
# [4] = target: T2, SPIC (Homo sapiens, UniProt Q8N5J4 1-248); details: protein: recombinant; tags: N-terminal GST; dsDNA, one strand shown
# T2 sequence: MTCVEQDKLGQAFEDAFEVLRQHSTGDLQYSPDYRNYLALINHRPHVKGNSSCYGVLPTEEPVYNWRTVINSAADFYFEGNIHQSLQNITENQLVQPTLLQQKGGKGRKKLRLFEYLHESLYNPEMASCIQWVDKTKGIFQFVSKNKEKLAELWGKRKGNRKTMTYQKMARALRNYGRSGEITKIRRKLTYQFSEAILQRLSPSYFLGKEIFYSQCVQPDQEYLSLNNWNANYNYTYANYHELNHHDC
# Outline: as §1
# [5] = target: ELF4 (Homo sapiens, UniProt Q99607 1-663); details: protein: recombinant; tags: N-terminal GST; dsDNA, one strand shown
# Outline: as §1
# [6] = target: T3, ELK4 (Homo sapiens, UniProt P28324-2 1-405); details: protein: recombinant; tags: N-terminal GST; dsDNA, one strand shown
# T3 sequence: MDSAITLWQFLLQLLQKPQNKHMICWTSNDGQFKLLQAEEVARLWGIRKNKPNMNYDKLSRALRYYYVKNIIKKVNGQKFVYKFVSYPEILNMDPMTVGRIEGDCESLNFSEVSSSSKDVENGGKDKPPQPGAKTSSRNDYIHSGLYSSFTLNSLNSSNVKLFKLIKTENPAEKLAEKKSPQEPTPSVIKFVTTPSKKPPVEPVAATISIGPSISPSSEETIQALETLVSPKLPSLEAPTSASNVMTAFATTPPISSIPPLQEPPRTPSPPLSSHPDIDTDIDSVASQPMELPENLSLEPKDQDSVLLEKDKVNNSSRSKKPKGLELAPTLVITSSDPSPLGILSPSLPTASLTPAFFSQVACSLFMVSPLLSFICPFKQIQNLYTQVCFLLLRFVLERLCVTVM
# Outline: as §1
# [7] = target: T4, ETV2 (Homo sapiens, UniProt O00321 1-342); details: protein: recombinant; tags: N-terminal GST; dsDNA, one strand shown
# T4 sequence: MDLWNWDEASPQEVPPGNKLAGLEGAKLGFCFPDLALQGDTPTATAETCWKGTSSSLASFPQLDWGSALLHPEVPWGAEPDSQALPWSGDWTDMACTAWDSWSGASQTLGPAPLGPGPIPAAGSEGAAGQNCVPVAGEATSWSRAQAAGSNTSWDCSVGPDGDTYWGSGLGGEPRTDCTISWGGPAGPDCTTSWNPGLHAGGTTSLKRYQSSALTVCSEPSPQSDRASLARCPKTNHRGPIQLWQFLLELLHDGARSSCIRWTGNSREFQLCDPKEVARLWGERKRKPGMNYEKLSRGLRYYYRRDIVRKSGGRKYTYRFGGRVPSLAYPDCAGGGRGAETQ
# Outline: as §1
# [8] = target: T5, ELF3 (Homo sapiens, UniProt P78545 1-371); details: protein: recombinant; tags: N-terminal GST; dsDNA, one strand shown
# T5 sequence: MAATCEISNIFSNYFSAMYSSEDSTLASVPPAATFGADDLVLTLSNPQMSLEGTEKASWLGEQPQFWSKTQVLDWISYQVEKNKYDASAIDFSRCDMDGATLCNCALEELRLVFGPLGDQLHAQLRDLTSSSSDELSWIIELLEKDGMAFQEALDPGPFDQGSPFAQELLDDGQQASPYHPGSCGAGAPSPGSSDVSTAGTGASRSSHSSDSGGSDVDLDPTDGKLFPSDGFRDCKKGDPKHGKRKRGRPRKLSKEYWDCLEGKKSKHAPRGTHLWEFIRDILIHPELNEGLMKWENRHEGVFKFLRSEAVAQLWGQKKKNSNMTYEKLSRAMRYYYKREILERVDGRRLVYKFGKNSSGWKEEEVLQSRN
# Outline: as §1
# [9] = target: CRX (Homo sapiens, UniProt O43186 1-299); details: protein: recombinant; tags: N-terminal GST; dsDNA, one strand shown
# Outline: as §1
# [10] = target: ETV1 (Homo sapiens, UniProt P50549 1-477); details: protein: recombinant; tags: N-terminal GST; dsDNA, one strand shown
# Outline: as §1
# [11] = target: T6, ERF (Homo sapiens, UniProt P50548 1-548); details: protein: recombinant; tags: N-terminal GST; dsDNA, one strand shown
# T6 sequence: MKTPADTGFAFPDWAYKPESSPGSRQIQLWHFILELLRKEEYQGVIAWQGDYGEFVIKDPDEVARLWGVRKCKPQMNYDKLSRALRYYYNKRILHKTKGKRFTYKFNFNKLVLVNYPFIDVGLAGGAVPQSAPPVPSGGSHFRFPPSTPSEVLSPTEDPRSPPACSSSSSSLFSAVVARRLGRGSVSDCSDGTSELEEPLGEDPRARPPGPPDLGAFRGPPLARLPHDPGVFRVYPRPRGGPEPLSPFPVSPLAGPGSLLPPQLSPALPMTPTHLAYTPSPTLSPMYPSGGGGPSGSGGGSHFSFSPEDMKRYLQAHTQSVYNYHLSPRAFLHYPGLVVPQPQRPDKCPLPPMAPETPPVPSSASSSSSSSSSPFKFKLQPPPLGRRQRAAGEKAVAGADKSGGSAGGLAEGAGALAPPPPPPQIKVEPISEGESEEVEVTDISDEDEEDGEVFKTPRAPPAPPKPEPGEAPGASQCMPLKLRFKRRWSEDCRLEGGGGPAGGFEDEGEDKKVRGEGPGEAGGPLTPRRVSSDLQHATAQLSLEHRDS
# Outline: as §1
# [12] = target: T7, ETV3L (Homo sapiens, UniProt Q6ZN32 1-361); details: protein: recombinant; tags: N-terminal GST; dsDNA, one strand shown
# T7 sequence: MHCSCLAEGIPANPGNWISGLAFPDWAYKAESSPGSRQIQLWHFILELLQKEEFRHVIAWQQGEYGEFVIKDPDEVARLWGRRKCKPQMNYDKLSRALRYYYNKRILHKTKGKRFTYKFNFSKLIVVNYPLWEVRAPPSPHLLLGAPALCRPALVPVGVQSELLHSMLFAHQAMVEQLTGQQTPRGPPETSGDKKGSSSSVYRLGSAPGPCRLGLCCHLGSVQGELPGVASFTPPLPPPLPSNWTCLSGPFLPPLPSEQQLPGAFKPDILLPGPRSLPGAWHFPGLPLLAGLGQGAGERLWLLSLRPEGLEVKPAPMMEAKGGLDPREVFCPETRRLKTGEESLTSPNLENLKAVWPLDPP
# Outline: as §1
# [13] = target: T8, ETS2 (Homo sapiens, UniProt P15036 1-469); details: protein: recombinant; tags: N-terminal GST; dsDNA, one strand shown
# T8 sequence: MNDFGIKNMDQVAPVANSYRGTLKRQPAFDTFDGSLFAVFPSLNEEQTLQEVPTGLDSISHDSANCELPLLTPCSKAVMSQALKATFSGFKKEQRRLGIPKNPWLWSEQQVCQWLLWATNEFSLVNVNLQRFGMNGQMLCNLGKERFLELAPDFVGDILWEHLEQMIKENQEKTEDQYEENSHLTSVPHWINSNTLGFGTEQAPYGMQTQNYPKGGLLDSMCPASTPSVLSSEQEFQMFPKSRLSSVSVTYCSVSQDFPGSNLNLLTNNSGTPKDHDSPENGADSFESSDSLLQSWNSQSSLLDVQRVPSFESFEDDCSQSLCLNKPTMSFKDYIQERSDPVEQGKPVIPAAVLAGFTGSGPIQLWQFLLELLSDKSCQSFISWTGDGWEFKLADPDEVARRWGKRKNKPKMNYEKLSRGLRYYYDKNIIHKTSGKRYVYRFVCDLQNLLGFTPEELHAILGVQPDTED
# Outline: as §1
# [14] = target: T9, SPDEF (Homo sapiens, UniProt O95238 1-335); details: protein: recombinant; tags: N-terminal GST; dsDNA, one strand shown
# T9 sequence: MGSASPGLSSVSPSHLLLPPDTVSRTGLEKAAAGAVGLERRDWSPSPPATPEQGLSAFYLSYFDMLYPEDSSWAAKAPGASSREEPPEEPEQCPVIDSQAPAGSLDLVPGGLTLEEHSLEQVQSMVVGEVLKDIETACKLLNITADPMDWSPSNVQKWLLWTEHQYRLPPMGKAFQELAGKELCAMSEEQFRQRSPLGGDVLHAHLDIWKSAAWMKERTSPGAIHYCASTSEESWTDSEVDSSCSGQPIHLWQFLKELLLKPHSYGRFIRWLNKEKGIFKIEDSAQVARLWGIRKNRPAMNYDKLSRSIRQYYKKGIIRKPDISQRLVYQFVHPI
# Outline: as §1
# [15] = target: T10, ETV7 (Homo sapiens, UniProt Q9Y603 1-341); details: protein: recombinant; tags: N-terminal GST; dsDNA, one strand shown
# T10 sequence: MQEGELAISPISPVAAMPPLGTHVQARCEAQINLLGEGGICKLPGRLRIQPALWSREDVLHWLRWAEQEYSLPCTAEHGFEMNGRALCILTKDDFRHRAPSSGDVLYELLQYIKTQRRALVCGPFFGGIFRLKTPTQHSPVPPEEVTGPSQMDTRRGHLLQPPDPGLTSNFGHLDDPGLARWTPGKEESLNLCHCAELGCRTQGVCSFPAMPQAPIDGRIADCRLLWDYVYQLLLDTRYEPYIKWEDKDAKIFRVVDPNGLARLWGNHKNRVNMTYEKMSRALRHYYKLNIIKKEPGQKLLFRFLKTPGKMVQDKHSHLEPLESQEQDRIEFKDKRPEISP
# Outline: as §1
# [16] = target: T11, ELF5 (Homo sapiens, UniProt Q9UKW6-2 1-255); details: protein: recombinant; tags: N-terminal GST; dsDNA, one strand shown
# T11 sequence: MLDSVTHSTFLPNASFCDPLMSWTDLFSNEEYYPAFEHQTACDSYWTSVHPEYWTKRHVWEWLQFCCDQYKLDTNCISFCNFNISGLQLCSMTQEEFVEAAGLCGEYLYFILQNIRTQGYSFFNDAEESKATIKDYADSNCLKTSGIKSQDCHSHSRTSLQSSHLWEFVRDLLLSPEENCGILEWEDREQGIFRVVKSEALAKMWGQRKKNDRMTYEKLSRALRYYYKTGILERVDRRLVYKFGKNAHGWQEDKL
# Outline: as §1
# [17] = target: T12, ETV3 (Homo sapiens, UniProt P41162-2 1-143); details: protein: recombinant; tags: N-terminal GST; dsDNA, one strand shown
# T12 sequence: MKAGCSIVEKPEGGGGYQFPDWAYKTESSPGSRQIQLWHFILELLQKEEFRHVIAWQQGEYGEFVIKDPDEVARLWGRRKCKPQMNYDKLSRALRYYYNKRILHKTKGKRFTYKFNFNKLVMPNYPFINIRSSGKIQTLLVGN
# Outline: as §1
# [18] = target: ETV6 (Homo sapiens, UniProt P41212 1-452); details: protein: recombinant; tags: N-terminal GST; dsDNA, one strand shown
# Outline: as §1
# Chain of ETV6 (P41212 whole entry): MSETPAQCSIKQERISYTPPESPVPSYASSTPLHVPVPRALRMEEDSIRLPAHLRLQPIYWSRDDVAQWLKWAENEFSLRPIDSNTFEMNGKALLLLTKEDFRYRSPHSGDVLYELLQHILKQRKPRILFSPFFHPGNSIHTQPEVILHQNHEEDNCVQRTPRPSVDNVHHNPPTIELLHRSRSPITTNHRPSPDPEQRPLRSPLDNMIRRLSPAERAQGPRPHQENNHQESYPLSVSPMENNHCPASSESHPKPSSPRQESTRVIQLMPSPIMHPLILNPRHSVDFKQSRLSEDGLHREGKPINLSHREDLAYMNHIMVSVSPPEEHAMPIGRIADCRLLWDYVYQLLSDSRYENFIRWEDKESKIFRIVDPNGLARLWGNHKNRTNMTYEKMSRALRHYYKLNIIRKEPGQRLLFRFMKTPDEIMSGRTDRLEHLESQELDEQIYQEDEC
# Chain of HSF1 (Q00613 whole entry): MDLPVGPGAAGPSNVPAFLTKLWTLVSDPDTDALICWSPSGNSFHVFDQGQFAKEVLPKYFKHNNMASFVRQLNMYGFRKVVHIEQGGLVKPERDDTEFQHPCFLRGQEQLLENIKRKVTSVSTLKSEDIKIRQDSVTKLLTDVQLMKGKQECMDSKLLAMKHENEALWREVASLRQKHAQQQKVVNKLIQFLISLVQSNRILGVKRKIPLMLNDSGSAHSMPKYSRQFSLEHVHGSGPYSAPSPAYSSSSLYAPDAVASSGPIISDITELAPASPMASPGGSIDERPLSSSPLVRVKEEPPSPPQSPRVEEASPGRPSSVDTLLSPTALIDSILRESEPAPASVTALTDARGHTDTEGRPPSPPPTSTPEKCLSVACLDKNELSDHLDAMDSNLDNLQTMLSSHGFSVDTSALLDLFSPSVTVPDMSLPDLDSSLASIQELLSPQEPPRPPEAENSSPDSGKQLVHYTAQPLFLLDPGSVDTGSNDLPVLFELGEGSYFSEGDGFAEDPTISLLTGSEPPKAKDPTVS
# Chain of ETV1 (P50549 whole entry): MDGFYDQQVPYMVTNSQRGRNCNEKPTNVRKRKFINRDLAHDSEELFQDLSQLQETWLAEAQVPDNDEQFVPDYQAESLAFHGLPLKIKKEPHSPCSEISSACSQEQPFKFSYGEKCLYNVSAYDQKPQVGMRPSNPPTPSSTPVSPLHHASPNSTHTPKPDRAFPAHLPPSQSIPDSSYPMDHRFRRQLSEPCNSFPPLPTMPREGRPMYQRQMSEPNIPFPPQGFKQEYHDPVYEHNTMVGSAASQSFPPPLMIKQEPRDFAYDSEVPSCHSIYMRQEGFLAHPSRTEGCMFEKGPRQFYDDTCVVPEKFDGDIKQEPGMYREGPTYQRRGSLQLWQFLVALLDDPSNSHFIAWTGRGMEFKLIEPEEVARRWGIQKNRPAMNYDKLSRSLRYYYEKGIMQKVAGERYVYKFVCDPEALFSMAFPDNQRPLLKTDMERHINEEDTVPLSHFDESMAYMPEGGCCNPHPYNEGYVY
# Chain of ELF4 (Q99607 whole entry): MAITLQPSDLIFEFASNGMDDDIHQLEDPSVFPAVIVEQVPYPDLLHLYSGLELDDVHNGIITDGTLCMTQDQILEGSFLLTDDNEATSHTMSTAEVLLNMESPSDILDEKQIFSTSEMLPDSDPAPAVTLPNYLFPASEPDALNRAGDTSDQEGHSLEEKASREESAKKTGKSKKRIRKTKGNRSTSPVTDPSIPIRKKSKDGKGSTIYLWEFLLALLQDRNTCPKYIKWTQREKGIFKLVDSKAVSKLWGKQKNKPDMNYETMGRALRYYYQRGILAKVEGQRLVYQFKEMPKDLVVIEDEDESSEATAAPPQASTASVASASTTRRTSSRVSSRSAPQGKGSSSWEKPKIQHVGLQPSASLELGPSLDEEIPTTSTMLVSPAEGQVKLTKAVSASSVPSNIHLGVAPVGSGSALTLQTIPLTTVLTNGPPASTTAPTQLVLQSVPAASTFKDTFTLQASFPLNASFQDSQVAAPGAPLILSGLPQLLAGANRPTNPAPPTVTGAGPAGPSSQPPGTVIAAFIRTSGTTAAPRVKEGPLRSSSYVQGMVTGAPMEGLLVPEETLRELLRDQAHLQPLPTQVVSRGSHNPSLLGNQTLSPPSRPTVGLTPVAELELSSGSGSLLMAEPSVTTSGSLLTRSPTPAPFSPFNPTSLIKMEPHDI
# Chain of CRX (O43186 whole entry): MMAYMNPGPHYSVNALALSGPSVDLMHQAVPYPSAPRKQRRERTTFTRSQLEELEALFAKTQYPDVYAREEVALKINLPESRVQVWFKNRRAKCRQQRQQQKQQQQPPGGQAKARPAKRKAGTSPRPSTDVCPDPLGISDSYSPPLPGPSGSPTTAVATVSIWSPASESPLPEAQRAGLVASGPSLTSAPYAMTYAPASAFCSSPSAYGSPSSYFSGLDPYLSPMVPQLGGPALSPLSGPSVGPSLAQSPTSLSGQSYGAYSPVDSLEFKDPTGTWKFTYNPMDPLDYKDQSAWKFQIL
# Chain of ETV5 (P41161 whole entry): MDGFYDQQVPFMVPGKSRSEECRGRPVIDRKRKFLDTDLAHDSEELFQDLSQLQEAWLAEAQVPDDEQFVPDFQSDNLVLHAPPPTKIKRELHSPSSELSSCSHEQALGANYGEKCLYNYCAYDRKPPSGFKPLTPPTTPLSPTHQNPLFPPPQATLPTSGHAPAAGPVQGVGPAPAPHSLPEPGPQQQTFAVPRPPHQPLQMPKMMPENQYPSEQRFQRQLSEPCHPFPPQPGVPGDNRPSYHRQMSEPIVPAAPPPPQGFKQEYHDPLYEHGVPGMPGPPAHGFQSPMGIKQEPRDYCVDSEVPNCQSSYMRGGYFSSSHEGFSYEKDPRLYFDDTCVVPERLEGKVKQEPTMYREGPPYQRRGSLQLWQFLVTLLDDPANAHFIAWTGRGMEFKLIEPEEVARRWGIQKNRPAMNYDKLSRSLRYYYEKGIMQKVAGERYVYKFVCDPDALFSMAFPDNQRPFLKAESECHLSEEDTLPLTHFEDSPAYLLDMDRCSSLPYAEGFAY
sequence,measurement,setting,value
GCTTAG,binding signal,[1],"1.08 fold enrichment (6-mer frequency, TF over GST control)"
same,binding signal,[2],"1.13 fold enrichment (6-mer frequency, TF over GST control)"
same,binding signal,[3],"1.78 fold enrichment (6-mer frequency, TF over GST control)"
same,binding signal,[4],"1.12 fold enrichment (6-mer frequency, TF over GST control)"
same,binding signal,[5],"1.1 fold enrichment (6-mer frequency, TF over GST control)"
same,binding signal,[6],"1.17 fold enrichment (6-mer frequency, TF over GST control)"
same,binding signal,[7],"1.08 fold enrichment (6-mer frequency, TF over GST control)"
same,binding signal,[8],"1.09 fold enrichment (6-mer frequency, TF over GST control)"
same,binding signal,[9],"2.49 fold enrichment (6-mer frequency, TF over GST control)"
same,binding signal,[10],"1.27 fold enrichment (6-mer frequency, TF over GST control)"
same,binding signal,[11],"1.2 fold enrichment (6-mer frequency, TF over GST control)"
same,binding signal,[12],"1.12 fold enrichment (6-mer frequency, TF over GST control)"
same,binding signal,[13],"1.11 fold enrichment (6-mer frequency, TF over GST control)"
same,binding signal,[14],"1.17 fold enrichment (6-mer frequency, TF over GST control)"
same,binding signal,[15],"1.13 fold enrichment (6-mer frequency, TF over GST control)"
same,binding signal,[16],"1.01 fold enrichment (6-mer frequency, TF over GST control)"
same,binding signal,[17],"1.19 fold enrichment (6-mer frequency, TF over GST control)"
same,binding signal,[18],"1.07 fold enrichment (6-mer frequency, TF over GST control)"
